Inconclusive results are not listed. Entries that show only a call come without a potency. Calls of active or inactive are those of the source. Unless noted, calls follow the shape of the dose curve; as a rule, active = well fitted inhibition curve with a large enough effect; inconclusive = small, poorly fitted or top-dose-only effect; inactive = no such curve, though single readings can be large or run the other way.
Legend:
[1] = S16 Schwann cell PMP22 intronic element firefly luciferase assay (AID 624032); also: nearly all actives have a fitted effect of over 30% in size
Summary of the method: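 Rat S16 Schwann cells stably carrying firefly luciferase driven by a PMP22 intronic element, in 10% FBS, treated 24 h at 37 C. ONE-Glo luminescence normalized to PTC124 control and DMSO (0%); curves classed by r2, magnitude and activity.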

[2] = S16 Schwann cell PMP22 intronic element beta-lactamase assay (AID 624044; calls by dose curve; also: nearly all actives have a fitted effect of over 15% in size); conditions: S16 rat Schwann cells, PMP22 element beta-lactamase FRET, 24 h; ratio activity, negative = inhibition: at 38.3 µM (top of the series)
Summary of the method: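 Beta-lactamase reporter under a PMP22 intronic regulatory element in stable S16 rat Schwann cells; 24 h compound exposure. 460 nm blue signal normalized between DMSO (0%) and potassium clavulanate, with 535 nm FRET tracking viability; curves classed by r2 and response.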
Potency is read from the fitted curve at half-maximal effect.

In the case of Cc1ccc(C(=O)C(C)CN2CCCCC2)cc1 (stereo not given), the Potency [1] is reported as “inactive”.

For CN(C)CCOc1ccccc1Cc1ccccc1, the Potency [1] was “inactive”.

With CC(C)(C)CC(C)(C)c1ccc(O)c(Cc2ccc(Cl)cc2Cl)c1 the Potency [1] was 36.1 µM (active).

In the case of COc1ccc(CN2CCN(C(c3ccc(F)cc3)c3ccc(F)cc3)CC2)c(OC)c1OC, the Potency [1] is reported as 10.2 µM (active).

For CO/N=C1\CN(c2nc3c(cc2F)c(=O)c(C(=O)O)cn3C2CC2)CC1CN (stereo not given), the Potency [1] was “inactive”.

For CCN(CC)C(=O)N1CCN(C)CC1, the Potency [1] was “inactive”.

In the case of O=C(N/N=C/c1ccccc1O)c1ccncc1, the Potency [1] is reported as “inactive”.

In the case of CN(C(=O)CN(CCO)CC(=O)N(C)C(C)(C)Cc1ccccc1)C(C)(C)Cc1ccccc1, the Potency [1] is reported as “inactive”.

For O=C(O)CCCCC(=O)O, the Potency [1] was “inactive”.

For COc1cc(C(=S)N2CCOCC2)cc(OC)c1OC, the Potency [1] was “inactive”.

With OC(CCN1CCCCC1)(c1ccccc1)c1ccccc1 the Potency [1] was “inactive”.

In the case of C[C@H]1C[C@H]2[C@@H]3CCC4=CC(=O)C=C[C@]4(C)[C@@]3(Cl)[C@@H](O)C[C@]2(C)[C@@]1(O)C(=O)CO, the Potency [1] is reported as “inactive”.

With Cc1c(C(N)=O)cc([N+](=O)[O-])cc1[N+](=O)[O-] the Potency [1] was “inactive”.

In the case of CN1CCC[C@@H]1c1cccnc1, the Potency [1] is reported as “inactive”.

In the case of CCOC(=O)c1cccc(N)c1, the Potency [1] is reported as “inactive”.

With Cc1c(C)n(CCN(C)C)c2ccc(C(=O)OCCN(C)C)cc12 the Potency [1] was 32.2 µM (active).

In the case of Cc1cc(=O)n(-c2ccccc2)n1C, the Potency [1] is reported as “inactive”.

For CCN1CCC[C@H]1CNC(=O)c1c(OC)ccc(Br)c1OC, the Potency [1] was “inactive”.

In the case of CCN(CCCc1ccccc1)CCCc1ccccc1, the Potency [1] is reported as “inactive”.

For C[C@H]1[C@H](NC(=O)/C(=N/OC(C)(C)C(=O)O)c2csc(N)n2)C(=O)N1S(=O)(=O)O (stereo in doubt), the Potency [1] was “inactive”.

In the case of OCc1ccccc1O, the Potency [1] is reported as “inactive”.

For O=C(COc1ccc(Cl)cc1)N1CCN(Cc2ccc3c(c2)OCO3)CC1, the Potency [1] was “inactive”.

In the case of CCOC(=O)n1ccn(C)c1=S, the Potency [1] is reported as “inactive”.

In the case of C[C@@H]1C[C@H]2[C@@H]3CCC4=CC(=O)C=C[C@]4(C)[C@@]3(F)[C@@H](O)C[C@]2(C)[C@H]1C(=O)CO, the Potency [1] is reported as “inactive”.

For CCN1CCCC1=O, the Potency [1] was “inactive”.

With O=C1c2ccccc2C(=O)C1c1ccccc1 the Potency [1] was “inactive”.

For Cc1ccc(O)c2ncccc12, the Potency [1] was “inactive”.

For NCCc1ccn[nH]1, the Potency [1] was “inactive”.

With Nc1ccc(C(=O)O)cc1 the Potency [1] was “inactive”.

With Cc1c(F)c(N2CCNC(C)C2)cc2c1c(=O)c(C(=O)O)cn2C1CC1 (stereo not given) the Potency [1] was “inactive”.

With CN1CCN(C(c2ccccc2)c2ccccc2)CC1 the Potency [1] was “inactive”.

For Nc1ccc(/C=C/c2ccc(N)cc2S(=O)(=O)O)c(S(=O)(=O)O)c1, the Potency [1] was “inactive”.

With C[C@H](O)C(=O)Nc1c(I)c(C(=O)NC(CO)CO)c(I)c(C(=O)NC(CO)CO)c1I the Potency [1] was “inactive”.

With COc1ccc(CCN2CCC(Nc3nc4ccccc4n3Cc3ccc(F)cc3)CC2)cc1 the Potency [1] was 20.3 µM (active).

In the case of COCc1c(C(C)C)nc(C(C)C)c(/C=C/[C@@H](O)C[C@@H](O)CC(=O)O)c1-c1ccc(F)cc1, the Potency [1] is reported as 4.55 µM (active) and the Potency [2] is reported as 8.91 µM (active).

In the case of CC(=O)OCC(=O)NCCCOc1cccc(CN2CCCCC2)c1, the Potency [1] is reported as “inactive”.

For Cc1c(N(C)CS(=O)(=O)O)c(=O)n(-c2ccccc2)n1C, the Potency [1] was “inactive”.

In the case of CCC(C(=O)OCCN(CC)CC)c1ccccc1 (stereo not given), the Potency [1] is reported as “inactive”.

In the case of c1ccc(OCc2ccc(CCCN3CCOCC3)cc2)cc1, the Potency [1] is reported as “inactive” and the Potency [2] is reported as “inactive”.

For CC(O)C(=O)O (stereo not given), the Potency [1] was “inactive” and the Potency [2] was “inactive”.

In the case of O=S1(=O)c2cccc3cccc(c23)N1CCCN1CCN(c2ccc(F)cc2)CC1, the Potency [1] is reported as “inactive” and the ratio activity, negative = inhibition [2] is reported as -2.31% (active).

In the case of COc1ccc(/C=C/C(=O)c2ccc(OC)cc2OC)cc1, the Potency [1] is reported as “inactive” and the Potency [2] is reported as “inactive”.

With Cc1ncc(CSSCc2cnc(C)c(O)c2CO)c(CO)c1O the Potency [1] was “inactive” and the Potency [2] was “inactive”.

For CC(=O)Oc1ccc(C(=C2CCCCC2)c2ccc(OC(C)=O)cc2)cc1, the Potency [1] was “inactive” and the Potency [2] was “inactive”.

With CCCCC1=NC2(CCCC2)C(=O)N1Cc1ccc(-c2ccccc2-c2nn[nH]n2)cc1 the Potency [1] was “inactive” and the Potency [2] was “inactive”.

For CCCCOc1cc(C(=O)NCCN(CC)CC)c2ccccc2n1, the Potency [1] was “inactive”.

For Cc1cccc(C)c1NC(=O)CN1CCN(CCCC(c2ccc(F)cc2)c2ccc(F)cc2)CC1, the Potency [1] was “inactive”.

With CCCN1CCCC[C@H]1C(=O)Nc1c(C)cccc1C the Potency [1] was “inactive” and the Potency [2] was “inactive”.

For CCN(CC)C(=O)/C(C#N)=C/c1cc(O)c(O)c([N+](=O)[O-])c1, the Potency [1] was “inactive”.

For CC(=O)OCC(=O)[C@@]1(OC(C)=O)[C@@H](C)C[C@H]2[C@@H]3C[C@H](F)C4=CC(=O)C=C[C@]4(C)[C@@]3(F)[C@@H](O)C[C@@]21C, the Potency [1] was “inactive”.

For NC(=O)C(=O)N/N=C/c1ccc([N+](=O)[O-])o1, the Potency [1] was 32.2 µM (active) and the Potency [2] was “inactive”.

In the case of COc1cccc(CCc2ccccc2OCC(CN(C)C)OC(=O)CCC(=O)O)c1 (stereo not given), the Potency [1] is reported as “inactive” and the Potency [2] is reported as “inactive”.

For O=c1ccc2ccccc2o1, the Potency [1] was “inactive”.

In the case of Cc1c(C)n(Cc2ccccc2)c2ccc(C(=O)OCCN(C)C)cc12, the Potency [1] is reported as “inactive” and the Potency [2] is reported as “inactive”.

With O=C(CCN1CCC(c2ccccc2)C1)c1ccc2c(c1)OCCO2 (stereo not given) the Potency [1] was 25.6 µM (active) and the Potency [2] was “inactive”.

With CCOC(=O)COc1ccc2c(C)c(CCN(CC)CC)c(=O)oc2c1Cl the Potency [1] was “inactive” and the Potency [2] was “inactive”.

With NC(CS)C(=O)O (stereo not given) the Potency [1] was “inactive” and the Potency [2] was “inactive”.

For CCC(=O)c1c(O)cc(O)cc1O, the Potency [1] was “inactive” and the Potency [2] was “inactive”.

In the case of CN1C(CCl)Nc2cc(Cl)c(S(N)(=O)=O)cc2S1(=O)=O (stereo not given), the Potency [1] is reported as 0.161 µM (active).

In the case of COc1c(C)c2c(c(O)c1C/C=C(\C)CCC(=O)O)C(=O)OC2, the Potency [1] is reported as 0.976 µM (active).

In the case of CC(Cc1cccc(C(F)(F)F)c1)NCCOC(=O)c1ccccc1 (stereo not given), the Potency [1] is reported as “inactive” and the Potency [2] is reported as “inactive”.

In the case of COc1ccc(C2C(=O)c3ccccc3C2=O)cc1, the Potency [1] is reported as “inactive”.

With COc1cc2c(cc1OC)C(C(C(=O)N(CCc1ccc(OC)c(OC)c1OC)CCc1ccc(OC)c(OC)c1OC)c1ccccc1)=NCC2 (stereo not given) the Potency [1] was 28.7 µM (active) and the Potency [2] was “inactive”.

For CC(C)(C(=O)c1cccnc1)c1cccnc1, the Potency [1] was “inactive” and the Potency [2] was “inactive”.

For CN=C(NC#N)Nc1ccc(C2=NNC(=O)CC2C)cc1 (stereo not given), the Potency [1] was “inactive”.

For CCN1CCN(c2cc3c(cc2F)c(=O)c(C(=O)O)cn3C2CC2)CC1, the Potency [1] was “inactive”.

In the case of CCCCC(CC)CN=C(N)NC(N)=NCCCCCCN=C(N)NC(N)=NCC(CC)CCCC (stereo not given), the Potency [1] is reported as 25.6 µM (active) and the Potency [2] is reported as “inactive”.

With C[C@@H]1CN(CCCn2c3ccccc3c3ccccc32)C[C@H](C)N1 the Potency [1] was 36.1 µM (active) and the Potency [2] was “inactive”.

For CCCCCCCCCCCCCCCCOP(=O)([O-])OCC[N+](C)(C)C, the Potency [1] was “inactive” and the Potency [2] was “inactive”.

In the case of COc1cc2c(cc1OC)C(=O)C(CC1CCN(Cc3ccccc3)CC1)C2 (stereo not given), the Potency [2] is reported as “inactive”.

For CN(C)CCCOc1nn(Cc2ccccc2)c2ccccc12, the Potency [1] was “inactive” and the Potency [2] was “inactive”.

For CC(C)COC(=O)c1ccc(N)cc1, the Potency [2] was “inactive”.
